Pf growth 48h: P. falciparum growth inhibition at 48 hours (one generation) | P. falciparum luciferase growth in erythrocytes, 48 h | Potency, µM (titrated, usually from 28.7 µM), for inactives: top-dose activity change, negative = inhibition, most hits filed as inhibitors | 310,000 compounds, 5.9% hits; note: % is set by controls: 0 for no effect and ±100 for the full control effect
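Erythrocytes infected with P. falciparum carrying an integrated firefly luciferase reporter (2% hematocrit, 0.1% parasitemia final) were exposed to compounds in RPMI 1640 with 0.5% Albumax at 37 C, 5% CO2. Growth inhibition was scored as reduced luminescence.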
AmpC inh detg: blocks E. coli AmpC beta-lactamase in detergent assay; P00811; AmpC hydrolysis of nitrocefin, absorbance 480 nm, 0.01% Triton; Potency, µM (series often up to 114 µM), without a hit: top-dose activity change, negative = inhibition, usual class: inhibitors; 370,000 compounds, 0.041% hits;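 note: 0% = no-compound wells and -100% = no-enzyme wells; nearly all actives have a fitted effect of over 25% in size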
Target sequence (P00811 whole entry, looked up): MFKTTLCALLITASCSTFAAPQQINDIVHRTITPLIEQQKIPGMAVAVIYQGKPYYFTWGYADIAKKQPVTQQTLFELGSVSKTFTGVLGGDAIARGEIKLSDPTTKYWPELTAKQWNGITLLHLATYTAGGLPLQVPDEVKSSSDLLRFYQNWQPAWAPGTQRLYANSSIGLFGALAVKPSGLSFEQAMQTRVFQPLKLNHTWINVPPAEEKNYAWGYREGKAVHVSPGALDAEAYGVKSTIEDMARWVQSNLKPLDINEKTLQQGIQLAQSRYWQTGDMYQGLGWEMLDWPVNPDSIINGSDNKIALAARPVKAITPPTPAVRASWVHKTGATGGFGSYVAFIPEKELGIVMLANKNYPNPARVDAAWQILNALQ
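20 mM phosphate pH 7.0 + 0.01% (detergent screen) or 0.0001% Triton X-100; 5.3 nM AmpC reagent; cpd preinc 15 min RT; nitrocefin (800 uM stock) to start; A480 q20 s × 4 min; Activity was normalised to no-enzyme and no-compound control wells.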
Sm TGR inh: blocks Schistosoma mansoni thioredoxin glutathione reductase. Potency, µM (highest dose often 114 µM), for inactives: top-dose activity change, negative = inhibition, hits mostly inhibitors. purified TGR, DTNB reduction, TNB absorbance 405 nm. Q962Y6. 360,000 compounds, 3% hits; note: % is set by controls: 0 for no effect and ±100 for the full control effect; nearly all actives have a fitted effect of over 60% in size
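First, TGR (20 nM dispensed) and NADPH were mixed with compound. Second, a 15 min room-temperature incubation followed. Third, further NADPH and then DTNB were added to start the reaction. Finally, TNB absorbance was monitored kinetically.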
Pf growth 96h: P. falciparum growth inhibition at 96 hour, primary screen for plastid delayed-death inhibitors. P. falciparum luciferase reporter growth, 96 h. Potency, µM (highest dose often 28.7 µM), for the others: at the top dose activity change, negative = inhibition, most hits filed as inhibitors. 320,000 compounds, 6.9% hits. AID 504834; note: % is set by controls: 0 for no effect and ±100 for the full control effect
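P. falciparum expressing integrated firefly luciferase grown in erythrocytes (2% hematocrit, 0.05% parasitemia final) with compounds for 96 hours at 37 C, 5% CO2. Growth inhibition read as loss of luminescence after adding luciferase detection reagent.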
AmpC no deterg: inhibitors of E. coli AmpC beta-lactamase without detergent | P00811 | AmpC nitrocefin hydrolysis, absorbance 480 nm, 0.0001% Triton | Potency, µM (doses to about 57.1 µM), without a hit: at the highest dose activity change, negative = inhibition, most hits filed as inhibitors | 330,000 compounds, 0.52% hits | AID 485341;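 note: plate controls were no compound for no effect and no enzyme for full effect; nearly all actives have a fitted effect of over 20% in size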
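20 mM phosphate pH 7.0 + 0.01% (detergent screen) or 0.0001% Triton X-100; 5.3 nM AmpC reagent; cpd preinc 15 min RT; nitrocefin (800 uM stock) to start; A480 q20 s × 4 min; Activity was normalised to no-enzyme and no-compound control wells.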
SARS PLP yeast: inhibitors of SARS-CoV papain-like protease in yeast. S. cerevisiae expressing SARS-CoV PLpro, growth rescue. Potency, µM (titrated, usually from 32.9 µM), inactives show at the highest dose activity, positive = growth rescue, hits mostly activators. 330,000 compounds, 0.19% hits; calls by dose curve; note: 0% is about no effect; nearly all actives have a fitted effect of over 55% in size
* = called active by the depositor; [ ] = remark or other dose. Hits are enriched below; roughly 12% of the tested compounds scored in any of these assays. Unless noted, calls come from the whole dose curve; as a rule, active = well fitted curve in the direction sought with a large enough effect; inconclusive = small, poorly fitted or top-dose-only effect, or another doubt; inactive = no such curve, though single readings can be large; an effect the other way counts as inactive or inconclusive. Potency is the fitted concentration of half-maximal effect.

O=C(O)c1cccc(N2C(=O)C3CC=CCC3C2=O)c1 (centres undefined) was read as Pf growth 48h 1.5%, AmpC inh detg inconclusive, Sm TGR inh -1.9%, Pf growth 96h inactive, AmpC no deterg -12.8% and SARS PLP yeast 9.0%.
Screening OC(CNCC#Cc1ccccc1)c1ccccc1 (centres undefined) returned Pf growth 48h inconclusive, AmpC inh detg -1.0%, Sm TGR inh -14.3%, Pf growth 96h -24.3%, AmpC no deterg -9.7%[2.29 µM] and SARS PLP yeast -1.0%.
`CCN(CC)CCCNC(=O)c1c(C)oc2ncn(CC(C)C)c(=O)c12` gave AmpC inh detg 7.9% and Sm TGR inh -4.1%.
For CCOc1cc(C(=O)NCCCn2ccnc2)cc(OCC)c1OCC the results were Pf growth 48h 6.9%, AmpC inh detg -4.4%, Sm TGR inh -4.2%, Pf growth 96h inconclusive, AmpC no deterg -9.7% and SARS PLP yeast 4.7%.
`CN(C(=S)Nc1ccc(Oc2ccccc2)cc1)c1ccc(O)cc1` gave Pf growth 48h -9.7%, AmpC inh detg -7.2%, Sm TGR inh 39.8µM*, Pf growth 96h -16.3%, AmpC no deterg -14.2% and SARS PLP yeast -20.9%.
`O=C(CCl)Nc1cn(-c2ccccc2)nc1-c1ccccc1` gave Pf growth 48h inconclusive, AmpC inh detg 3.5%, Sm TGR inh 17.8µM*, Pf growth 96h inconclusive, AmpC no deterg -16.5% and SARS PLP yeast -4.9%.
For CCOC(=O)C(CCc1ccccc1)NC1CCc2ccccc2N(CC(=O)O)C1=O (centres undefined) the results were Pf growth 48h 9.53µM* and Pf growth 96h 12µM*.
For COC(=O)[C@@]12CCCCN1[C@H](c1ccc(-c3ccc(F)cc3)cc1)[C@H]1C(=O)N(C)C(=O)[C@H]12 the results were AmpC no deterg -3.0% and SARS PLP yeast -45.2%.
Cc1ccc(Cl)cc1Nc1nc2ccccc2n2c(C)nnc12 was read as AmpC inh detg 23.6% and Sm TGR inh 4.6%.
For CCOc1cc(CNC(=O)c2ccccc2NC(=O)c2nsc3ccccc23)ccc1OC the results were AmpC inh detg 16.3% and Sm TGR inh -2.1%.
CCCCC1(CC(=O)OC)C(=O)N(c2ccccc2)N(c2ccccc2)C1=O was read as Pf growth 48h inconclusive, AmpC inh detg -10.7%, Sm TGR inh -8.2%, Pf growth 96h 41.5%, AmpC no deterg 55.8% and SARS PLP yeast -1.5%.
CCN(CC)S(=O)(=O)c1ccc(N2CCOCC2)c(NC(=O)c2c3c(nc4ccccc24)CCC3)c1 was read as Pf growth 48h 7.38µM*, AmpC inh detg -10.7%, Sm TGR inh 5.2%, Pf growth 96h 4.65µM*, AmpC no deterg 108.9% and SARS PLP yeast -18.6%.
CCN(Cc1ccccc1)C(=O)C1CCN(S(=O)(=O)c2ccc3c(c2)OCCO3)CC1 was read as Pf growth 48h inconclusive, AmpC inh detg inconclusive, Sm TGR inh 0.1%, Pf growth 96h 13.1µM*, AmpC no deterg 46.4% and SARS PLP yeast -3.9%.
Screening Cc1cc(C)n(-c2ccc(C(=O)N3CCN(S(=O)(=O)c4ccc(C(C)C)cc4)CC3)cc2)n1 returned Pf growth 48h 11.7µM*, AmpC inh detg -7.0%, Sm TGR inh -6.3%, Pf growth 96h inconclusive, AmpC no deterg 29.4% and SARS PLP yeast 17.6%.
Cc1cccc(C(=O)N(Cc2ccccc2F)C2CCS(=O)(=O)C2)c1 (centres undefined) was read as AmpC inh detg 14.5% and Sm TGR inh -1.9%.
`Cc1ccc(-n2nc(C)c3c(C(F)(F)F)cc(-c4cccnc4)nc32)cc1Cl` gave AmpC inh detg 9.9% and Sm TGR inh 3.6%.
For CC(C)N(C(=S)Nc1cccc(S(=O)(=O)N(C)C)c1)c1ccccc1 the results were Pf growth 48h -1.3%, AmpC inh detg 1.8%, Sm TGR inh 11.2µM*, Pf growth 96h 7.9%, AmpC no deterg -20.0% and SARS PLP yeast 0.4%.
For Cc1ccc(NC(=O)C(NS(=O)(=O)c2ccc3c(c2)CCC(=O)N3)c2ccccc2)cc1C (centres undefined) the results were AmpC inh detg -7.6% and Sm TGR inh -20.1%.
Oc1ccc(CN2CCN(Cc3ccccc3)CC2)c2cccnc12 was read as Pf growth 48h 7.0%, AmpC inh detg -5.4%, Sm TGR inh 10.4%, AmpC no deterg -15.8% and SARS PLP yeast -2.9%.
`Oc1c(Br)cc2oc3c(c2c1CNCc1ccccc1)CCCC3` gave AmpC inh detg -5.5%, Sm TGR inh inconclusive, Pf growth 96h 0.294µM*, AmpC no deterg -28.0% and SARS PLP yeast -0.1%.
CCN(CC(=O)O)S(=O)(=O)c1cc(Cl)ccc1Cl was read as Pf growth 48h 7.0%, AmpC inh detg inconclusive, Sm TGR inh -5.4%, Pf growth 96h 13.1µM*, AmpC no deterg -15.5% and SARS PLP yeast 2.4%.
For CCCC(NC(=O)CCl)c1ccccc1 (centres undefined) the results were Pf growth 48h 9.28µM*, AmpC inh detg 10.6%, Sm TGR inh 44.7µM*, Pf growth 96h inconclusive, AmpC no deterg -7.7% and SARS PLP yeast 25.7%.
`CCCc1cc(=O)[nH]c2nnc(SCC(=O)NC3CCCC3)n12` gave Pf growth 48h 0.9%, AmpC inh detg inconclusive, Sm TGR inh 0.8%, Pf growth 96h 14.5%, AmpC no deterg 17.8µM* and SARS PLP yeast -1.4%.
CCOc1ccccc1NC(=O)CSc1ccc(-c2sc(C)nc2C)nn1 was read as Pf growth 48h inconclusive, AmpC inh detg 2.1%, Sm TGR inh -2.1%, Pf growth 96h 10.4µM*, AmpC no deterg 111.4% and SARS PLP yeast -3.6%.

Bioassay records: PubChem BioAssay, National Center for Advancing Translational Sciences (NCATS)
